Experimental findings from PubChem BioAssay (Tox21) are described below.

Assay [1] in a line: qHTS assay to identify small molecule antagonists of the estrogen related receptor (ERR) signaling pathway from Tox21 library - cell viability counter screen (AID 1224834). Note: nearly all actives have a fitted effect of over 30% in size. The procedure, abridged:
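After 17.5 h of compound exposure at 37 C, ERR cells are incubated with CellTiter-Fluor for 30 min and fluorescence intensity serves as the viability measure.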

The target of assay [2] is Luciferin 4-monooxygenase (Photinus pyralis) (UniProt P08659). The assay can be described thus: qHTS assay to identify small molecule inhibitors of firefly luciferase (AID 1224835). Note: nearly all actives have a fitted effect of over 25% in size. In short, it runs like this:
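Inhibition of purified Photinus luciferase is measured by luminescence. Substrate levels (D-luciferin, ATP) sit at their KM values. Each compound is tested in a concentration series.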
On the technique in general: Quantitative high-throughput screening tests each substance at several concentrations.

A short description of assay [3]: qHTS assay to identify small molecule agonists of the constitutive androstane receptor (CAR) signaling pathway - cell viability counter screen (AID 1224836). Note: nearly all actives have a fitted effect of over 45% in size. In short, it runs like this: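 HepG2 cells stably carrying hCAR and a CYP2B6-2.2kb reporter; 15-concentration compounds plus PK11195 (final 0.75 uM), 23 hr at 37 C/5% CO2. Viability read by CellTiter-Fluor fluorescence.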

The nature of assay [4]: qHTS assay to identify small molecule antagonists of the constitutive androstane receptor (CAR) signaling pathway - cell viability counter screen (AID 1224837). Note: nearly all actives have a fitted effect of over 45% in size. In short, it runs like this: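 Counter screen run in HepG2-CYP2B6-hCAR cells: 4 hr settle, compound titration (15 concentrations) with 50 nM CITCO, 23 hr at 37 C/5% CO2, CellTiter-Fluor fluorescence.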
Assay [5] can be described thus: qHTS assay to identify small molecule antagonists of the estrogen related receptor signaling pathway with the pleiotropic PPARgamma coactivator (PGC) from Tox21 10K library - cell viability counter screen (AID 1224840; active = well fitted cell-killing curve with a large enough effect in the repeat runs, not every such curve was filed as active; note: nearly all actives have a fitted effect of over 40% in size; note: potency is the fitted concentration of half-maximal effect). In short, it runs like this:
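Following seeding of 2,000 PGC/ERR cells/well and 6 hours' incubation, test compounds were delivered in DMSO. The plates then sat 17.5 hours at 37 C before a fluorogenic live-cell protease reagent (CellTiter-Fluor) was read after 30 min.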

The nature of assay [6]: qHTS assay to identify small molecule agonists of the hypoxia (HIF-1) signaling pathway - cell viability counter screen (AID 1224844; calls by dose curve; note: nearly all actives have a fitted effect of over 50% in size; note: potency is the fitted concentration of half-maximal effect). The procedure, abridged: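 Cells (HRE-bla ME-180, 2,000 per well) sat 5 hrs at 37C, got compound for 17 hrs, were read for CCF4-AM FRET, and were finally lysed with CellTiter-Glo for a 30 min room-temperature luminescence read.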
A short description of assay [7]: qHTS assay to identify small molecule agonists of H2AX (AID 1224845; active = well fitted activation curve with a large enough effect in the signal ratio in the repeat runs, not every such curve was filed as active; the % refers to the signal ratio). The procedure, abridged: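 Phospho-H2AX Ser139 measured by HTRF (ex 320 nm; em 665 and 620 nm) after 24 hr antibody incubation. Compounds, 15 concentrations, 0.76% DMSO, were applied to CHO-K1 cells for 3hr at 37C before lysis.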
Assay [8] in a line: qHTS assay to identify small molecule agonists of the hypoxia (HIF-1) signaling pathway (AID 1224846; active = well fitted activation curve with a large enough effect in the signal ratio in the repeat runs, not every such curve was filed as active; the % refers to the signal ratio). The procedure, abridged:
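A low-serum medium (0.5% dialyzed FBS) holding 2,000 HRE-bla ME-180 cells per well is preincubated for 5 hrs, dosed with compounds by pintool, and kept a further 17 hrs at 37C, 5% CO2 before CCF4-AM FRET detection of beta-lactamase.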

The nature of assay [9]: qHTS assay to identify small molecule agonists of H2AX - cell viability counter screen (AID 1224847; calls by dose curve;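 note: wild-type CHO-K1 cells; top concentration of the series differs between compounds; nearly all actives have a fitted effect of over 30% in size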). In short, it runs like this:
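CHO-K1 cells plated overnight at 37C, then exposed 3 h at 37C to compounds at 15 concentrations (0.76% DMSO final). Viability by CellTiter-Glo luminescence after 30 min at room temperature.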

Assay [10] is described as follows: qHTS RealTime-Glo MT Cell Viability Assay in HepG2 cells - 24 hour (AID 1224867). Note: nearly all actives have a fitted effect of over 50% in size. The procedure, abridged: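 HepG2 cells (600/well) were dispensed with RealTime-Glo reagents, incubated 5 h at 37 °C, then treated with compounds in DMSO for up to 40 h. Nonlytic NanoLuc luminescence reflecting viable cells was read at each stated time point.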
A short description of assay [11]: qHTS RealTime-Glo MT Cell Viability Assay in HEK293 cells - 32 hour (AID 1224868). Note: nearly all actives have a fitted effect of over 50% in size. Note: potency is the fitted concentration of half-maximal effect. The procedure, abridged:
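HEK293 cells seeded with NanoLuc/prosubstrate reagent, rested 5 h at 37 C, then dosed and kept at 37 C up to 40 h. Nonlytic real-time luminescence from viable cells read at 0, 8, 16, 24, 32 and 40 h.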

Assay [12] in a line: A CellTox Green Cytotoxicity Assay to monitor cytotoxicity in HEK293 cells - 0 hour (AID 1224869). Note: nearly all actives have a fitted effect of over 50% in size. In short, it runs like this: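 Fluorescence intensity, read at 0, 8, 16, 24, 32 and 40 h of compound treatment, reflected dye binding to DNA of dead HEK293 cells; compounds (23 nL, DMSO) were added 5 h after plating cells with reagent.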
Assay [13] in a line: qHTS RealTime-Glo MT Cell Viability Assay in HepG2 cells - 40 hour (AID 1224870). Note: nearly all actives have a fitted effect of over 50% in size. In short, it runs like this:
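Real-time viability: cells seeded at 600 per well together with NanoLuc and cell-permeant prosubstrate, compounds added after 5 h incubation. Luminescence tracked at 0, 8, 16, 24, 32 and 40 h of exposure.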

The target of assay [14] is Nuclear receptor subfamily 1 group I member 3 (Homo sapiens) (UniProt Q14994). The experiment in a line: qHTS assay to identify small molecule antagonists of the constitutive androstane receptor (CAR) signaling pathway (AID 1224838).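 Note: HepG2 cells stably expressing hCAR with CYP2B6 luciferase reporter stimulated by CITCO; nearly all actives have a fitted effect of over 40% in size.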 In short, it runs like this: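 Cell line: HepG2 double-stable for hCAR and CYP2B6-2.2kb reporter. Agonist: CITCO, 50 nM final. Compounds: 15 concentrations, 24 h, 37 C. Detection: ONE-Glo luminescence.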

For assay [15], the target named is Thyrotropin receptor (Homo sapiens) (UniProt P16473). The experiment in a line: qHTS assay to identify small molecule agonists of the thyroid stimulating hormone receptor (TSHR) signaling pathway (AID 1224843; calls by dose curve; note: nearly all actives have a fitted effect of over 45% in size). In short, it runs like this:
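HEK293 cells stably bearing the thyrotropin receptor were plated at 800 cells/well and challenged with compound (30 min, RT). Accumulated cAMP was quantified via cAMP-d2 competing for cryptate-tagged antibody.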

Assay [16] can be described thus: qHTS assay to identify small molecule antagonists of the estrogen related receptor signaling pathway with the pleiotropic PPARgamma coactivator (PGC) from Tox21 10K library (AID 1224841; call rule not given here; note: potency is the fitted concentration of half-maximal effect). In short, it runs like this:
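qHTS antagonist format: PGC/ERR cells, 2k/well, compound in DMSO by pin transfer after 6 h attachment, 18 h treatment at 37 C, One-Glo luminescence read at 30 min.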

The nature of assay [17]: qHTS assay to identify small molecule antagonists of the estrogen related receptor (ERR) signaling pathway from Tox21 library (AID 1224848). Note: nearly all actives have a fitted effect of over 50% in size. In short, it runs like this: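 Reading was by luminescence 30 min after ONE-Glo addition. Before that, ERR cells at 2,000 per well had rested 6 h at 37 C/5% CO2 and then received pin-tooled compounds in DMSO for 18 h at 37 C.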
Assay [18] in a line: qHTS assay to identify small molecule agonists of the estrogen related receptor (ERR) signaling pathway from Tox21 library (AID 1224849; calls by dose curve; note: nearly all actives have a fitted effect of over 15% in size). The settings on record: ERR reporter cell line, ONE-Glo luciferase, 18 h. The procedure, abridged:
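Screening used an NTP-provided ERR luciferase cell line. Compounds in DMSO were added 6 h after seeding and left 18 h at 37 C before a 30 min ONE-Glo step and luminescence reading.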

“And” between values parts separate entries of the source, which are not always exact repeats. Identical values can stand only once. Inconclusive results are not listed. A structure can be active in one record and inactive in another. The source made the active and inactive calls. Unless noted, calls come from the whole dose curve; as a rule, active = well fitted curve in the direction sought with a large enough effect in the repeat runs; inconclusive = weak or mixed curves; inactive = no such curve, though single readings can be large; an effect the other way counts as inactive or inconclusive.
% is set by controls: 0 for no effect and ±100 for the full control effect.

Luciferin 4-monooxygenase (Photinus pyralis), sequence (P08659 whole entry, looked up): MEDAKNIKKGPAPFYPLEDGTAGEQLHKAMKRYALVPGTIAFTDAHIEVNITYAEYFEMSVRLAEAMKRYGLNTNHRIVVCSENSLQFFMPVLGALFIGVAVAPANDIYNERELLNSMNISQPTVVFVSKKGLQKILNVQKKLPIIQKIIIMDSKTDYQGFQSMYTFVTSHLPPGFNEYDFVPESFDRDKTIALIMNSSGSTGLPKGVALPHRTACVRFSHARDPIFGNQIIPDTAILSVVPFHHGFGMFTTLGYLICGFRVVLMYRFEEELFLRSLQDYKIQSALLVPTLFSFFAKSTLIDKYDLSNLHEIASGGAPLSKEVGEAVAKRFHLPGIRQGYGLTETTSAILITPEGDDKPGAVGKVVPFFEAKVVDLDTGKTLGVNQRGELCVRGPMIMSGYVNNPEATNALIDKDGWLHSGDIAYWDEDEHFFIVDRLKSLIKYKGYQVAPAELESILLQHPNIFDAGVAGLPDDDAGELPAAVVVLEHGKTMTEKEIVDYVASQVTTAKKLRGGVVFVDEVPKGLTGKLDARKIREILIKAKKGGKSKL
Thyrotropin receptor (Homo sapiens), sequence (P16473 whole entry, looked up): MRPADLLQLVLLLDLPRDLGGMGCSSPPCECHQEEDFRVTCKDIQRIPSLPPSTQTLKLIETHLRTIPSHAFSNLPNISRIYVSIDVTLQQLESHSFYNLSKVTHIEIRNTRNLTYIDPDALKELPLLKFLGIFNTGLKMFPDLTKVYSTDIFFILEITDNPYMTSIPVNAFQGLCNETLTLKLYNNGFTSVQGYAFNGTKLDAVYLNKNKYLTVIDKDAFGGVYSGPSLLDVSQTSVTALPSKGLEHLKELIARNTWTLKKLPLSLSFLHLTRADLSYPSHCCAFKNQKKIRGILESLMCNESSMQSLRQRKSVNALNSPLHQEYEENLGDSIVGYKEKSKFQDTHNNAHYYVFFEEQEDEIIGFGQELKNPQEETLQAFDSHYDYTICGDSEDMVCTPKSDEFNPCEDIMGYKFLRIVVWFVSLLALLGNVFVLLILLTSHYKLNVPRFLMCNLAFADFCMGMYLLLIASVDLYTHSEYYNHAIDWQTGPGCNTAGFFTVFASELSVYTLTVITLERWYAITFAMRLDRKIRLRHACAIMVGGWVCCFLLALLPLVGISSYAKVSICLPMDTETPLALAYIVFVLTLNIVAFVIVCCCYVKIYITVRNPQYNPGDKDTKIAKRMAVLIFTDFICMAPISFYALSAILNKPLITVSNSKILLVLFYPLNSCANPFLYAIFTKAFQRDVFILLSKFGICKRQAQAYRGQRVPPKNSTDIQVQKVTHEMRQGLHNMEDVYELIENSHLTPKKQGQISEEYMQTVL
Nuclear receptor subfamily 1 group I member 3 (Homo sapiens), sequence (Q14994 whole entry, looked up): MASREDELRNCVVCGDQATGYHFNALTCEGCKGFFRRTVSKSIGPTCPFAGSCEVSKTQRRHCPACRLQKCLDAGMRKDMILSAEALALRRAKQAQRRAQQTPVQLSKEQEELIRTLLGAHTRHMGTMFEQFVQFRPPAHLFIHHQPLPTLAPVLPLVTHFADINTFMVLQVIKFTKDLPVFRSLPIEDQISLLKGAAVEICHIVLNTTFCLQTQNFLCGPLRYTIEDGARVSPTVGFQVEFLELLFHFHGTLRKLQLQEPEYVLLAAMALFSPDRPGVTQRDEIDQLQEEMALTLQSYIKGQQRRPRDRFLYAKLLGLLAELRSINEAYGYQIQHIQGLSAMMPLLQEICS

As to `CC(=O)/C=C/C1=C(C)CCCC1(C)C`, the Potency result in [1], in assay [2], in assay [3], in assay [4], in assay [5] and in assay [6] was “inactive” each time. The Potency entry in assay [7], in assay [9], in [11] and in assay [12] was “inactive” in each case. Further, the result in [8], in assay [10] and in assay [13] was inactive.
In the case of `COc1cc2c(c(OC)c1OC)-c1ccc(OC)c(=O)cc1[C@@H](NC(C)=O)CC2`, the Potency entry in assay [1], in assay [2], in [3], in [7], in [9] and in [12] was “inactive” in each case. Moreover, the Potency in [5] was 2.4 µM (active) and inactive; in [6], 48.4 µM (active) and inactive; in assay [11] it was 24.3 nM (active). In addition, the call in [8], in assay [10] and in assay [13] was inactive.
On to `NC(=O)NO`, for which the Potency entry in assay [1], in assay [2], in assay [3], in assay [4], in assay [14] and in assay [5] was “inactive” throughout. For the same compound, the Potency result in assay [15], in assay [6], in assay [7], in assay [9], in [11] and in assay [12] was “inactive” each time. Also, the outcome in [10] and in [13] was inactive.
As for `OC[C@@H](O)[C@@H](O)[C@H](O)[C@H](O)CO`, the Potency result in assay [1], in [2], in assay [3], in assay [4], in assay [5] and in [16] was “inactive” in each case. Moreover, the Potency entry in assay [15], in [6], in [7], in assay [9], in assay [17] and in assay [11] was “inactive” in each case. Besides, the Potency entry in [12] is “inactive”. Moreover, the call in assay [8], in assay [10] and in assay [13] was inactive. Moreover, the activity change, positive = activation in assay [18] (at 42.5 µM (top of the series)) was 2.34% (inactive); in assay [18] (at 92.4 µM (top of the series)), 1.3% (inactive) and 3.91% (inactive).
For `NC(N)=NC(N)=NCCc1ccccc1`, the Potency result in assay [1], in [2], in assay [3], in assay [4], in assay [5] and in assay [15] was “inactive” throughout. Further, the Potency entry in assay [6], in assay [7], in assay [9], in [11] and in assay [12] was “inactive” throughout. Moreover, the compound was classed as inactive in [8], in [10] and in assay [13].
`Oc1cccc(O)c1`: the Potency entry in assay [1], in assay [2], in assay [3], in [4], in assay [5] and in assay [15] was “inactive” throughout. Further, the Potency result in assay [6], in assay [7], in assay [9], in [17], in assay [11] and in assay [12] was “inactive” each time. Moreover, the Potency in [16] is 18.8 nM (active) and inactive. The call in assay [8], in assay [10] and in assay [13] was inactive. In addition, the activity change, positive = activation in [18] (at 42.5 µM (top of the series)) was 6.02% (inactive); in [18] (at 92.4 µM (top of the series)), -15.4% (inactive) and -1.21% (inactive).
As to `CCCCCCCCCCCCCC(=O)OC(C)C`, the Potency result in assay [1], in assay [2], in assay [3], in [4], in [5] and in assay [15] was “inactive” each time. In addition, the Potency entry in [6], in assay [7], in assay [9] and in assay [12] was “inactive” throughout. For the same compound, the call in assay [8], in assay [10] and in [13] was inactive. For the same compound, in assay [11], the Potency entry is “inactive and 2.45 µM (active)”.
On to `CC(=O)c1ccc(S(=O)(=O)NC(=O)NC2CCCCC2)cc1`, for which the Potency result in [1], in assay [2], in [3], in assay [4], in assay [5] and in [15] was “inactive” each time. Also, the Potency result in assay [6], in [7], in assay [9], in [11] and in assay [12] was “inactive” in each case. Further, the compound was classed as inactive in assay [10] and in assay [13].
